The values that follow come from PubChem BioAssay (NCI).

Molecules are shown by their SMILES. The panel holds about 83,000 compounds, 20% with a hit somewhere; the sample as a whole holds those more often.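 Interpretation: 100, growth as untreated; towards 0, rising growth inhibition; 0, no net growth; 0 to -100, cell death. Compounds scoring below 10 were considered active.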 A number with no mark means an inactive call. Active and inactive are the calls of the source.

Assay in all cases: NCI-60 one-dose screen, 48 h (100 = growth as untreated, 0 = no growth, -100 = all killed)
Common to all, as to conditions: 10 µM unless noted

Assay [1] deals with DU-145 prostate.
The subject of assay [2] is K-562 leukemia.
Assay [3] deals with MALME-3M melanoma.
Assay [4] relates to MDA-MB-231 breast.
The subject of assay [5] is RXF 393 renal.
Assay [6] has as its system SF-268 CNS.
For assay [7], the system named is SF-295 CNS.
Assay [8] deals with SF-539 CNS.
Assay [9] relates to UACC-257 melanoma.
For assay [10], the system named is M14 melanoma.
Assay [11] concerns HCT-15 colon.
For assay [12], the system named is HT29 colon.
The test system of assay [13] is SNB-75 CNS.
For assay [14], the system named is SNB-19 CNS.
The subject of assay [15] is U251 CNS.
Assay [16] concerns PC-3 prostate.
Assay [17] relates to SK-MEL-5 melanoma.
Assay [18] relates to UACC-62 melanoma.
The subject of assay [19] is LOX IMVI melanoma.
Assay [20] concerns SK-MEL-28 melanoma.

Take `O=C(c1ccc(Cl)cc1)N1CCN(c2ccnc3cc(Cl)ccc23)CC1`: the growth was 112% in assay [1]; 77.1% in [2]; 84.4% in assay [3]; 89.1% in assay [4]; 77.5% in [5]; 100% in [6]. For the same compound, the growth in assay [7] was 95.8%; in [8], 100%; in assay [9] it was 91%; in assay [10], 98%; in [11], 95.5%; in assay [12] it was 81.7%. Further, the growth in assay [13] was 110%; in [14] it was 84.2%; in [15] it was 78.7%; in [16], 80%; in assay [17], 90.8%; in assay [18], 71.5%. For the same compound, the growth is 103% in [19] and 99.6% in assay [20].
For the compound `COc1ccc(Cc2cc(-c3ccccc3)nn(Cc3ccccc3)c2=O)cc1OC`, the growth in assay [1] was 73.8%; in assay [2], 22.2%; in assay [3], 23.4%; in [4] it was 43.6%; in assay [5] it was 42.4%; in [6] it was 57%. Further, the growth is 28.8% in assay [7]; 63.4% in assay [8]; 34.4% in assay [9]; 38% in [10]; 28.7% in assay [11]; 29.1% in assay [12]. Also, the growth in [13] is 58.3%; in assay [14], 46.5%; in [15], 32.7%; in assay [16] it was 20.8%; in assay [17], -3.54% (active); in assay [18], 30.6%. The growth was 48.4% in [19] and 59.3% in assay [20].
Regarding `COc1ccc2c(c1)[n+]([O-])c(C(=O)/C=C/C=C(\Cl)c1cc(OC)c(OC)c(OC)c1)c(C)[n+]2[O-]`, the growth in assay [1] is 96.7%; in assay [2], 110%; in [3] it was 61.5%; in assay [4], 74.9%; in assay [5] it was 47.8%; in assay [6] it was 47.1%. The growth in assay [7] was 21.3%; in assay [8], 66.8%; in assay [9] it was 108%; in [10], 102%; in [11] it was 95.4%; in assay [12], 101%. Besides, the growth in assay [13] is -26% (active); in assay [14], 55.9%; in assay [15] it was 8.58% (active); in [16], 93%; in assay [17] it was 121%; in assay [18], 68.2%. For the same compound, the growth in assay [19] was 41.7%; in assay [20], 99.1%.
As for `C=C1CC[C@@H]2[C@](C)(COC(C)=O)[C@H](OC(C)=O)CC[C@@]2(C)[C@@H]1CC(Sc1ccccc1)C1=CCOC1=O` (stereo not given in full), the growth in assay [1] is 16.4%; in [2] it was 3.95% (active); in [3], 16.8%; in [4], 7.4% (active); in assay [5], 5.01% (active); in [6], 11.6%. In addition, the growth is 65.9% in [7]; -43.6% (active) in assay [8]; 29.4% in assay [9]; -4.19% (active) in [10]; -38.4% (active) in assay [11]; -39.3% (active) in [12]. The growth in assay [13] is 87%; in assay [14], 51.8%; in assay [15], 22.9%; in assay [16], 36.4%; in [17] it was 13.5%; in assay [18], -1.75% (active). Moreover, the growth was -83.9% (active) in assay [19] and 6.34% (active) in assay [20].
Consider `CN(CCOc1ccc(C#N)cc1)CCOc1ccc(C#N)cc1`, for which the growth was 94.3% in assay [1]; 101% in assay [2]; 76.5% in [3]; 71.2% in assay [4]; 53.7% in assay [5]; 103% in assay [6]. For the same compound, the growth in assay [7] was 483%; in assay [8], 96.1%; in [9], 65.8%; in assay [10], 65.2%; in assay [11], 85.8%; in [12], 88.7%. The growth is 83.4% in [13]; 44.5% in [14]; 78% in assay [15]; 71.7% in assay [16]; 6.74% (active) in [17]; 73.4% in assay [18]. For the same compound, the growth in [19] is 84.9%; in assay [20], 94.9%.
`O=C(Cn1c2c(c3ccccc31)CCCC2)Nc1ccc(-c2nc3ccccc3s2)cc1`: the growth in assay [1] was 98.8%; in assay [2] it was 74.4%; in [3] it was 105%; in assay [4], 96%; in [5], 105%; in [6], 97.6%. Further, the growth in assay [7] was 103%; in [8] it was 102%; in assay [9], 106%; in assay [10], 108%; in assay [11] it was 101%; in [12], 107%. Moreover, the growth in [13] is 106%; in assay [14] it was 100%; in assay [15], 96.9%; in assay [16], 94.7%; in [17] it was 93.6%; in assay [18], 90.1%. In addition, the figures for the growth in assay [19] and in [20] were 79.9% and 103%, respectively.
Turning to `CS(=O)(=O)C1=CN(CCO)C(=O)N2CCCN=C12`, the growth in assay [1] is 105%; in assay [2] it was 118%; in [3] it was 96.2%; in assay [4] it was 98.6%; in [5], 106%; in assay [6], 97.2%. Besides, the growth in [7] was 105%; in assay [8], 102%; in assay [9], 105%; in [10], 98.9%; in assay [11], 107%; in assay [12], 107%. In addition, the growth was 94.5% in assay [13]; 99.2% in assay [14]; 103% in [15]; 98.8% in assay [16]; 97.7% in [17]; 102% in [18]. Moreover, the values for the growth in assay [19] and in assay [20] were 101% and 104%, respectively.
With `O=C(Nc1cc(Cl)ccc1O)c1ccc(Nc2ccnc(C(F)(F)F)c2)cc1`, the growth is 42.9% in [1]; 5.89% (active) in assay [2]; 60.5% in [3]; 68.1% in [4]; 98.9% in [5]; 69.1% in [6]. Besides, the growth was -7.57% (active) in [7]; 80.4% in assay [8]; 78% in assay [9]; 46.8% in assay [10]; 30.9% in assay [11]; 95.5% in [12]. Further, the growth in assay [13] is 69.2%; in assay [14], 24.6%; in [15], 31.7%; in assay [16] it was 14.7%; in [17] it was 47.1%; in assay [18], 27.7%. In addition, the growth in assay [19] is 27.8%; in [20], 83.6%.
